Assay results taken from paper PMC11062922 (Nature Chemical Biology, 2023).
Read-outs that look alike come from different tables or passages of the source.

Experiments:
Parameters in all cases: species or system human, MV4-11 + K-562 + COLO205 + SK-N-BE2 + OVCAR-8
ADRBK1 = conditions: read-out: apparent Kd, n = 1
CDK6 = conditions: read-out: apparent Kd, n = 1
ADK = conditions: read-out: apparent Kd; compound concentrations: 100 nM and 1000 nM (sheet 'Samples'), CATDS: 3.8521875066841203E-2; n = 1
COX5A = conditions: read-out: apparent Kd; compound concentrations: 100 nM and 1000 nM (sheet 'Samples'), CATDS: 3.6331945852285497E-2; n = 1
CSNK1A1 = conditions: read-out: apparent Kd; compound concentrations: 100 nM and 1000 nM (sheet 'Samples'), CATDS: 6.6366617124681102E-2; n = 1
CSNK1D = conditions: read-out: apparent Kd; compound concentrations: 100 nM and 1000 nM (sheet 'Samples'), CATDS: 0.21669980545697101; n = 1
CSNK1E = conditions: read-out: apparent Kd; compound concentrations: 100 nM and 1000 nM (sheet 'Samples'), CATDS: 0.13524385654208201; n = 1
CSNK1G1 = conditions: read-out: apparent Kd; compound concentrations: 100 nM and 1000 nM (sheet 'Samples'), CATDS: 3.36950722911461E-2; n = 1
CSNK1G3 = conditions: read-out: apparent Kd; compound concentrations: 100 nM and 1000 nM (sheet 'Samples'), CATDS: 3.7890071369445298E-2; n = 1
DJA1 = test system: T1, DJA1; conditions: read-out: apparent Kd, n = 1
T1 construct: gene DNAJA1

MAP4K5 = conditions: read-out: apparent Kd; compound concentrations: 100 nM and 1000 nM (sheet 'Samples'), CATDS: 3.4056635134305298E-2; n = 1
MAPK10 = conditions: read-out: apparent Kd; compound concentrations: 100 nM and 1000 nM (sheet 'Samples'), CATDS: 4.2468368704664097E-2; n = 1
MAPK11 = conditions: read-out: apparent Kd; compound concentrations: 100 nM and 1000 nM (sheet 'Samples'), CATDS: 0.108415283939704; n = 1
MAPK14 = conditions: read-out: apparent Kd, n = 1
MAPK9 = conditions: read-out: apparent Kd; compound concentrations: 100 nM and 1000 nM (sheet 'Samples'), CATDS: 5.19093996737921E-2; n = 1
MAPKAPK2 = conditions: read-out: apparent Kd, n = 1
NLK = conditions: read-out: apparent Kd; compound concentrations: 100 nM and 1000 nM (sheet 'Samples'), CATDS: 5.68204402660955E-2; n = 1
PKN3 = conditions: read-out: apparent Kd; compound concentrations: 100 nM and 1000 nM (sheet 'Samples'), CATDS: 3.0507466694278802E-2; n = 1
PRKCA = conditions: read-out: apparent Kd; compound concentrations: 100 nM and 1000 nM (sheet 'Samples'), CATDS: 4.1145920495800903E-2; n = 1
PRKCB = conditions: read-out: apparent Kd; compound concentrations: 100 nM and 1000 nM (sheet 'Samples'), CATDS: 3.4087347473579097E-2; n = 1
PRKD2 = conditions: read-out: apparent Kd; compound concentrations: 100 nM and 1000 nM (sheet 'Samples'), CATDS: 3.50594175571005E-2; n = 1
PRKD3 = conditions: read-out: apparent Kd; compound concentrations: 100 nM and 1000 nM (sheet 'Samples'), CATDS: 3.1320583757310602E-2; n = 1
RIPK2 = conditions: read-out: apparent Kd; compound concentrations: 100 nM and 1000 nM (sheet 'Samples'), CATDS: 4.9528140659543501E-2; n = 1
AKT2 = conditions: read-out: apparent Kd, n = 1
EIF2AK1 = conditions: read-out: apparent Kd; compound concentrations:100 nM and 1000 nM (sheet 'Samples'); n = 1
GSK3A = conditions: read-out: apparent Kd; compound concentrations:100 nM and 1000 nM (sheet 'Samples'); n = 1
GSK3B = conditions: read-out: apparent Kd; compound concentrations:100 nM and 1000 nM (sheet 'Samples'); n = 1
PIM2 = conditions: read-out: apparent Kd; compound concentrations:100 nM and 1000 nM (sheet 'Samples'); n = 1
PRKAG1 = conditions: read-out: apparent Kd; compound concentrations:100 nM and 1000 nM (sheet 'Samples'); n = 1
TAOK1 = conditions: read-out: apparent Kd; compound concentrations:100 nM and 1000 nM (sheet 'Samples'); n = 1
AGPS = conditions: read-out: apparent Kd; compound concentrations:100 nM and 1000 nM (sheet 'Samples'); n = 1
AKT1 = conditions: read-out: apparent Kd, n = 1
AKT3 = conditions: read-out: apparent Kd, n = 1
CDK16 = conditions: read-out: apparent Kd; compound concentrations:100 nM and 1000 nM (sheet 'Samples'); n = 1
CDK17 = conditions: read-out: apparent Kd; compound concentrations:100 nM and 1000 nM (sheet 'Samples'); n = 1
FLT3 = conditions: read-out: apparent Kd; compound concentrations:100 nM and 1000 nM (sheet 'Samples'); n = 1
ILK = conditions: read-out: apparent Kd, n = 1
MAP2K1 = conditions: read-out: apparent Kd; compound concentrations:100 nM and 1000 nM (sheet 'Samples'); n = 1
MAP2K2 = conditions: read-out: apparent Kd, n = 1
NNT = conditions: read-out: apparent Kd; compound concentrations:100 nM and 1000 nM (sheet 'Samples'); n = 1
NQO1 = conditions: read-out: apparent Kd; compound concentrations:100 nM and 1000 nM (sheet 'Samples'); n = 1
PDGFRB = conditions: read-out: apparent Kd; compound concentrations:100 nM and 1000 nM (sheet 'Samples'); n = 1
PIP4K2C = conditions: read-out: apparent Kd; compound concentrations:100 nM and 1000 nM (sheet 'Samples'); n = 1
PRKAG2 = conditions: read-out: apparent Kd; compound concentrations:100 nM and 1000 nM (sheet 'Samples'); n = 1
PYGL = conditions: read-out: apparent Kd; compound concentrations:100 nM and 1000 nM (sheet 'Samples'); n = 1
RIOK2 = conditions: read-out: apparent Kd, n = 1
STK26 = conditions: read-out: apparent Kd; compound concentrations:100 nM and 1000 nM (sheet 'Samples'); n = 1
VDAC3 = conditions: read-out: apparent Kd; compound concentrations:100 nM and 1000 nM (sheet 'Samples'); n = 1
CDK4 = conditions: read-out: apparent Kd, n = 1
NQO2 = conditions: read-out: apparent Kd; compound concentrations:100 nM and 1000 nM (sheet 'Samples'); n = 1
PRKCZ = conditions: read-out: apparent Kd; compound concentrations:100 nM and 1000 nM (sheet 'Samples'); n = 1
TP53RK = conditions: read-out: apparent Kd; compound concentrations:100 nM and 1000 nM (sheet 'Samples'); n = 1
[1] = compound concentrations:100 nM and 1000 nM (sheet 'Samples')

Nc1n[nH]c2nnc(-c3ccccc3)cc12 [SB-517389]
potency estimated from few doses (ADRBK1; [1]): 1380 nM
potency estimated from few doses (CDK6; [1]): 1870 nM

Cl.Cl.Cl.Fc1ccc(-c2ncn(C3CCNCC3)c2-c2ccnc(Nc3ccccc3)n2)cc1.Fc1ccc(-c2ncn(C3CCNCC3)c2-c2ccnc(Nc3ccccc3)n2)cc1 [SB-238039-R]
potency estimated from few doses (ADK): 704 nM
potency estimated from few doses (COX5A): 873 nM
potency estimated from few doses (CSNK1A1): 131 nM
potency estimated from few doses (CSNK1D): 6.61 nM
potency estimated from few doses (CSNK1E): 18.5 nM
potency estimated from few doses (CSNK1G1): 1180 nM
potency estimated from few doses (CSNK1G3): 747 nM
potency estimated from few doses (DJA1; compound concentrations: 100 nM and 1000 nM (sheet 'Samples'), CATDS: 3.3060215115758199E-2): 1290 nM
potency estimated from few doses (MAP4K5): 1130 nM
potency estimated from few doses (MAPK10): 504 nM
potency estimated from few doses (MAPK11): 32.7 nM
potency estimated from few doses (MAPK14; compound concentrations: 100 nM and 1000 nM (sheet 'Samples'), CATDS: 0.505182268244599): 1.59 nM
potency estimated from few doses (MAPK9): 270 nM
potency estimated from few doses (MAPKAPK2; compound concentrations: 100 nM and 1000 nM (sheet 'Samples'), CATDS: 0.16433458855485): 11.8 nM
potency estimated from few doses (NLK): 206 nM
potency estimated from few doses (PKN3): 1900 nM
potency estimated from few doses (PRKCA): 560 nM
potency estimated from few doses (PRKCB): 1130 nM
potency estimated from few doses (PRKD2): 1000 nM
potency estimated from few doses (PRKD3): 1660 nM
potency estimated from few doses (RIPK2): 311 nM

O=C(Nc1n[nH]c2nc(-c3ccc(O)cc3)c(Br)cc12)C1CC1 [SB-725317]
potency estimated from few doses (ADRBK1; [1]): 1950 nM
potency estimated from few doses (AKT2; [1]): 2420 nM
potency estimated from few doses (EIF2AK1): 517 nM
potency estimated from few doses (GSK3A): 12.9 nM
potency estimated from few doses (GSK3B): 43.1 nM
potency estimated from few doses (PIM2): 768 nM
potency estimated from few doses (PRKAG1): 1610 nM
potency estimated from few doses (TAOK1): 1840 nM

NS(=O)(=O)c1ccc(Nc2ncc(-c3ccccc3)o2)cc1 [GW572399X]
potency estimated from few doses (ADRBK1; [1]): 1910 nM
potency estimated from few doses (AGPS): 2050 nM
potency estimated from few doses (AKT1; [1]): 1960 nM
potency estimated from few doses (AKT2; [1]): 1970 nM
potency estimated from few doses (AKT3; [1]): 1560 nM
potency estimated from few doses (CDK16): 1760 nM
potency estimated from few doses (CDK17): 2100 nM
potency estimated from few doses (DJA1; [1]): 1310 nM
potency estimated from few doses (FLT3): 164 nM
potency estimated from few doses (ILK; [1]): 1870 nM
potency estimated from few doses (MAP2K1): 1420 nM
potency estimated from few doses (MAP2K2; [1]): 1740 nM
potency estimated from few doses (NNT): 1770 nM
potency estimated from few doses (NQO1): 1900 nM
potency estimated from few doses (PDGFRB): 1480 nM
potency estimated from few doses (PIP4K2C): 2290 nM
potency estimated from few doses (PRKAG1): 1790 nM
potency estimated from few doses (PRKAG2): 1380 nM
potency estimated from few doses (PYGL): 1900 nM
potency estimated from few doses (RIOK2; [1]): 2160 nM
potency estimated from few doses (STK26): 1400 nM
potency estimated from few doses (VDAC3): 1580 nM

Cc1ccccc1-c1cc(-c2c[nH]nc2-c2ccccn2)ccn1 [GW680061X]
potency estimated from few doses (ADRBK1; [1]): 2140 nM
potency estimated from few doses (CDK4; [1]): 1890 nM
potency estimated from few doses (CDK6; [1]): 1960 nM
potency estimated from few doses (MAP2K2; [1]): 2250 nM
potency estimated from few doses (MAPK14; [1]): 993 nM
potency estimated from few doses (MAPKAPK2; [1]): 470 nM
potency estimated from few doses (NQO2): 1210 nM
potency estimated from few doses (PRKCZ): 2260 nM
potency estimated from few doses (TP53RK): 2160 nM

Cl.Nc1n[nH]c2cc(-c3ccccn3)ccc12 [GSK2189892A]
potency estimated from few doses (ADRBK1; compound concentrations: 100 nM and 1000 nM (sheet 'Samples'), CATDS: 0.135716479442168): 1470 nM
potency estimated from few doses (AKT1; compound concentrations: 100 nM and 1000 nM (sheet 'Samples'), CATDS: 0.124475037217828): 1730 nM
potency estimated from few doses (AKT2; compound concentrations: 100 nM and 1000 nM (sheet 'Samples'), CATDS: 0.124185471208428): 1740 nM
potency estimated from few doses (AKT3; compound concentrations: 100 nM and 1000 nM (sheet 'Samples'), CATDS: 0.12570475509553999): 1700 nM
potency estimated from few doses (CDK6; compound concentrations: 100 nM and 1000 nM (sheet 'Samples'), CATDS: 0.119736809743275): 1880 nM
potency estimated from few doses (ILK; compound concentrations: 100 nM and 1000 nM (sheet 'Samples'), CATDS: 0.12734816485016201): 1660 nM
potency estimated from few doses (MAP2K2; compound concentrations: 100 nM and 1000 nM (sheet 'Samples'), CATDS: 0.12469214085712101): 1730 nM
potency estimated from few doses (RIOK2; compound concentrations: 100 nM and 1000 nM (sheet 'Samples'), CATDS: 0.119525040636944): 1880 nM

CC(=O)c1c(C)c2cnc(Nc3ccc(N4CCNCC4)cn3)nc2n(C2CCCC2)c1=O [PFE-PKIS_32]
potency estimated from few doses (ADRBK1; [1]): 1170 nM
potency estimated from few doses (AKT2; [1]): 1960 nM
potency estimated from few doses (CDK4; compound concentrations: 100 nM and 1000 nM (sheet 'Samples'), CATDS: 0.36803542167658398): 118 nM
potency estimated from few doses (CDK6; [1]): 82.3 nM
potency estimated from few doses (PIP4K2C): 1610 nM
potency estimated from few doses (RIOK2; [1]): 2040 nM
